Here are results for 12 compounds from PubChem BioAssay.

SMILES strings stand for the structures.

For this test, the system named is PRMT1 (protein arginine N-methyltransferase 1). As to the kind of experiment: PRMT1 binders on small-molecule microarrays, primary screen, biochemical, small-molecule microarray, 635 nm fluorescence (AID 1088). Particulars: small-molecule microarray binding, higher = more signal.
Turning to `COC(=O)C(CC#Cc1ccc2c(c1)[C@]1(C(=O)N2)[C@H](c2ccccc2OCCO)N2[C@H](c3ccccc3)[C@H](c3ccccc3)OC(=O)[C@H]2[C@@H]1C(=O)N1CCN(c2ncccn2)CC1)C(=O)OC`, the composite z-score is 1.51.

On to `COC(=O)[C@@]1(Cc2ccc(F)cc2)[C@H]2c3cc(C(=O)N(C)C)n(Cc4ccc(C(F)(F)F)nc4)c3C[C@H]2CN1C(=O)c1ccccc1`, for which the composite z-score was 1.32.

Regarding `COCCCNC(=O)[C@]1(Cc2ccccc2CN=[N+]=[N-])N=C(c2ccc(OCCCO)cc2)O[C@@H]1c1ccccc1N=[N+]=[N-]`, the composite z-score is 0.772.

`[N-]=[N+]=Nc1ccccc1C[C@]1(C(N)=O)COC(c2ccc(OCCCO)cc2)=N1` yielded a composite z-score of -0.0424.

For `COc1cc(Cc2cc3c(c(-c4ccccc4)n2)[Si](C(C)C)(C(C)C)OC3)cc(OC)c1OC`, the composite z-score is -0.313.

With `COC(=O)C[C@H]1O[C@]2(C(=O)N(C)c3ccccc32)[C@@H](C)[C@@H]1[Si](C)(C)c1ccccc1`, the composite z-score was determined as 1.17.

`C=CC[C@H](O)c1ccc(O)c(F)c1` yielded a composite z-score of -0.255.

In the case of `COc1ccc(CCNC(=O)[C@@H]2c3ccccc3C(=O)N(C(C)C)[C@H]2c2ccc(CO)cc2)cc1`, the composite z-score is -0.592.

In the case of `COC(=O)[C@@]1(Cc2ccc(F)cc2)[C@H]2c3cc(C(=O)N(C)C)n(CCF)c3C[C@H]2CN1C(=O)c1ccccc1`, the composite z-score is -0.0162.

As to `Cc1ccc(N2C(=O)c3ccccc3[C@@H](C(=O)NCCN3CCOCC3)[C@@H]2c2ccc(CO)cc2)nc1`, the composite z-score worked out at 0.722.

Compound `O=C/C=C/c1ccc(-c2ccccc2)cc1` had a composite z-score of -0.645.

Take `CC[C@@H](O[Si](C#C[Si](C(C)C)(C(C)C)C(C)C)(C(C)C)C(C)C)c1cn([C@H](C)c2ccccc2)nn1`: the composite z-score is 0.991.
